In the library only some 2.6% were active in any assay of this set; here they are far more common.
A3A deaminase: APOBEC3A ssDNA deaminase inhibitors, primary screen, selectivity assay for APOBEC3G inhibitor project, biochemical, FAM/TAMRA oligo cleavage fluorescence. recombinant A3A, FAM/TAMRA ssDNA deamination fluorescence. actives 0.41% (n = 330,000). DNA dC->dU-editing enzyme APOBEC-3A (Homo sapiens), P31941. inhibition, % at 20 µM;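 active means at least 40% inhibition at 20 µM here, with at most 30% in a related deaminase screen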
Target sequence (P31941 whole entry, looked up): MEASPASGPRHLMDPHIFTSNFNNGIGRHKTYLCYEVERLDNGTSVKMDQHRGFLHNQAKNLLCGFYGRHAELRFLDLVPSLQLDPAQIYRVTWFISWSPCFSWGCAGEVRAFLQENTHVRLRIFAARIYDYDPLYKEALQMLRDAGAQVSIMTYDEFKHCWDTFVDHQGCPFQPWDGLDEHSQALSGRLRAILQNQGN
PABP FP inh: PABP poly(A) RNA binding inhibitors, primary screen, biochemical, fluorescence polarization, uHTS; actives 1% (n = 290,000); calls only at 35 µM; AID 2014, 2009;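 further: calls also rest on retests at 20 µM and on dose response follow-up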
APOBEC3G inh: APOBEC3G DNA deaminase inhibitors, primary screen, biochemical, fluorescence, single-stranded DNA substrate, uHTS. DNA dC->dU-editing enzyme APOBEC-3G (Homo sapiens), Q9HC16. recombinant A3G, ssDNA deamination FAM/TAMRA fluorescence. inhibition, % at 20 µM. actives 0.28% (n = 330,000). AID 493012, 2011;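 active means inhibition of at least 40% at 20 µM, with no more than 30% in the related APOBEC3A deaminase screen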
eIF4H FP inh: human eIF4H binding inhibitors, primary screen, translation initiation inhibitor project, biochemical, uHTS, fluorescence polarization. eIF4H fluorescence polarization binding assay. actives 0.94% (n = 290,000). inhibition, % at 35 µM. Eukaryotic translation initiation factor 4H (Homo sapiens), Q15056. AID 2012, 2009;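 further: calls also rest on retests at 20 µM and on dose response follow-up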
PHOSPHO1 block: PubChem AID 1565. recombinant PHOSPHO1, absorbance phosphatase assay. actives 1.1% (n = 290,000). inhibition, % at 13.3 µM. Phosphoethanolamine/phosphocholine phosphatase (Homo sapiens), Q8TCT1; in the data active means inhibition above about 60%
Target sequence (Q8TCT1 whole entry, looked up): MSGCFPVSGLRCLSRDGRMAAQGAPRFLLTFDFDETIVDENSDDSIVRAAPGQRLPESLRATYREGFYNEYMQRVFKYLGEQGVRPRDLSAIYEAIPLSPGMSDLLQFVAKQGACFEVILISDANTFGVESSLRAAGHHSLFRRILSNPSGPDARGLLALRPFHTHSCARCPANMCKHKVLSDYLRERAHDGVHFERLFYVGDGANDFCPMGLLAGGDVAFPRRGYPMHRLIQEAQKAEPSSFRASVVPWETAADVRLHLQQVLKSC
PABP1 MLLE inh: inhibitors of PABP1 MLLE–PAM2 peptide binding, primary screen, biochemical, fluorescence polarization, FITC-PAM2, GST-MLLE. actives 0.36% (n = 360,000). Polyadenylate-binding protein 1 (Homo sapiens), P11940. inhibition, % at 20 µM; in the data active means inhibition above about 35%, passing the limit was not always enough
APOBEC3A confirm: APOBEC3A deaminase inhibitors, retest, confirmation, selectivity assay for APOBEC3G inhibitor project, biochemical, single concentration, fluorescence readout. shares compounds with A3A deaminase. recombinant A3A, ssDNA deaminase UDG fluorescence assay. inhibition, % at 20 µM. actives 63% (n = 1,400). AID 493151, 2011;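 active means inhibition reaching a set limit, 80% of the first screen's cutoff, at 20 µM in any replicate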
UDG ctr A3A: E. coli UDG inhibitors, confirmation, counter-screen for APOBEC3A inhibitor project, biochemical, single concentration, fluorescence, FAM/TAMRA oligo; 1,000 tested, under 10 active; inhibition, % at 20 µM; UDG counterscreen, FAM/TAMRA uracil oligo fluorescence; shares compounds with A3A deaminase
Each line names hits and unclear results; the compound was inactive in the other large screens (follow-up assays come after a bar, where shown). Unless noted, how the calls were made is not given here.

CS(=O)(=O)c1ccc(-c2nnn(CC(N)=O)n2)cc1	A3A deaminase 50.4 | APOBEC3A confirm inactive
Cc1ccc(/C=C(\NC(=O)c2ccccc2)C(=O)OCc2ccccc2)cc1	none
CN(c1ccc(Br)cc1)S(=O)(=O)c1ccc2[nH]cc(C(=O)NCCN3CCOCC3)c(=O)c2c1	A3A deaminase 42 | APOBEC3A confirm inactive
CC(=O)Nc1nc(CC(C)C)cc(-c2ccco2)c1C#N	A3A deaminase 40 | APOBEC3A confirm 51 | UDG ctr A3A inactive
Cc1ccc(C(C(=O)NCC2CCCO2)N(C(=O)c2snc(C(N)=O)c2N)c2ccc(C)c(C)c2)o1 (stereo not given)	none
CCOc1ccc(N(CC(=O)Nc2ccccc2)S(C)(=O)=O)cc1	A3A deaminase 43, PHOSPHO1 block 80 | APOBEC3A confirm 64 | UDG ctr A3A inactive
COc1ccc([C@H]2C[C@H](O)[C@@H](n3cc(COC(=O)c4ccccc4)nn3)CN2CC2CCCCC2)cc1	none (no result: A3A deaminase, PABP FP inh, APOBEC3G inh, eIF4H FP inh, PHOSPHO1 block)
CCCCN(C(=O)CSCc1ccc(C)cc1)c1c(N)n(CCC)c(=O)[nH]c1=O	none
COc1ccccc1OCC(=O)N/N=C/C=C/c1ccc([N+](=O)[O-])o1	A3A deaminase 45, eIF4H FP inh inconclusive | APOBEC3A confirm 19 | UDG ctr A3A inactive
COc1ccc(S(=O)(=O)N2CCOC2CNC(=O)C(=O)NCCc2ccc(S(N)(=O)=O)cc2)cc1 (stereo not given)	none
CCCN(CC(=O)Nc1ccccc1C)C(=O)CCCNC(=O)c1ccc(Cl)cc1	none (no result: PABP FP inh, eIF4H FP inh, PHOSPHO1 block)
O=C(/C=C/c1ccco1)OCC(=O)N1CCCCC1	A3A deaminase 49 (no result: PABP FP inh, eIF4H FP inh, PHOSPHO1 block) | APOBEC3A confirm 38 | UDG ctr A3A inactive
CCC(Sc1ccc2nnc(-c3ccc(F)cc3)n2n1)C(=O)OC (stereo not given)	none
Cn1c(SCC(=O)NC(C)(C)C)nnc1-c1cccc(NC(=O)c2ccccc2F)c1	A3A deaminase 45 (no result: PABP FP inh, eIF4H FP inh) | APOBEC3A confirm inactive
COCOCCn1cc(CN2CCS(=O)(=O)N(Cc3ccc(-c4ccc(OC)cc4)cc3)C(C(C)C)C2=O)nn1 (stereo not given)	none (no result: A3A deaminase, PABP FP inh, APOBEC3G inh, eIF4H FP inh, PHOSPHO1 block)
COc1ccc(OC)c(NC(=O)CCCc2ccccc2)c1	none (no result: PHOSPHO1 block)
CCn1c2ccccc2c2n[nH]c(=S)nc21	none
C[n+]1ccc(/C=C/c2c[nH]c3ccc(F)cc23)cc1	A3A deaminase 49, PABP FP inh inconclusive, eIF4H FP inh inconclusive | APOBEC3A confirm 45
CC(C)Cn1c(SCC(=O)N2CCN(S(=O)(=O)c3ccccc3)CC2)nc2ccccc21	none
Oc1ccc(/C=N/n2c(-c3ccccc3)n[nH]c2=S)cc1Br	none
Cn1c2ccccc2c2cc(/C=N/NC(=O)c3cc(O)cc(O)c3)ccc21	A3A deaminase 54.7, PABP FP inh active, eIF4H FP inh 94.8 | APOBEC3A confirm 60.4 | UDG ctr A3A inactive
CC(=O)Nc1cccc(C(=O)OCC(=O)Nc2c(C)nn(-c3ccccc3)c2C)c1	A3A deaminase 52 (no result: PABP FP inh, eIF4H FP inh, PHOSPHO1 block) | APOBEC3A confirm inactive
Cc1ccccc1CN1[C@@H]2c3ccccc3C[C@@H]2OCCS1(=O)=O	none
Cc1ccccc1NC(=S)NC(=O)/C=C/c1ccco1	none
Cn1c(CC(=O)Nc2ccccc2F)nnc1SCC(=O)N1CCOCC1	A3A deaminase 40 | APOBEC3A confirm inactive
Cc1cccc(C(=O)N[C@H](C(=O)OCc2cc(=O)n3c(n2)sc2ccccc23)C(C)C)c1	A3A deaminase 42.9, PABP FP inh active, eIF4H FP inh 85.4 | APOBEC3A confirm 52.6 | UDG ctr A3A inactive
CCOc1ccc(N(CC(=O)Nc2ccc(C)c(C)c2)S(C)(=O)=O)cc1	A3A deaminase 46 | APOBEC3A confirm inactive
CCSCc1nnc(SCC(=O)Nc2ccc(OC)cc2)n1C	A3A deaminase 56 | APOBEC3A confirm 63 | UDG ctr A3A inactive
COC(CNC(=O)c1ccc2c(c1)ncn2-c1ccc(F)cc1F)OC	none
Cc1ccc(-c2cc(-c3ccc(F)cc3)nc(N)c2C#N)o1	none
O=C(COC(=O)c1cccc([N+](=O)[O-])c1)NCc1ccc2c(c1)OCO2	none
O=C(NCCCN1CCCC1=O)C1CCC(CNS(=O)(=O)c2ccc(Cl)cc2)CC1 (stereo not given)	none
CC(=O)c1ccc2c3c(cccc13)C(=O)N(c1c(C)nn(C)c1C)C2=O	A3A deaminase 48 | APOBEC3A confirm inactive
COc1ccc(S(=O)(=O)/N=C2/NC(=O)/C(=C/c3ccco3)S2)cc1	A3A deaminase 46.4 | APOBEC3A confirm 23.7 | UDG ctr A3A inactive
CCCn1c2ccccc2c2nnc(SC(CC)C(=O)Nc3cc(C)on3)nc21 (stereo not given)	none
CN(C)CCOC(=O)C1(c2ccccc2)CCCC1	none
CCCCCOc1ccc(C(=O)NCCC(=O)NCCCC(=O)OCC)cc1	none
O=c1cc(CCl)nc2sc3ccccc3n12	A3A deaminase 62.5, PABP FP inh inconclusive | APOBEC3A confirm 33.8 | UDG ctr A3A inactive
COc1cc(O)c2c(c1)OC(C)(C)CC2=O	none
COc1ccc(-c2nnc(SCC(=O)NC(=O)Cc3ccccc3)n2C)cc1	A3A deaminase 43 (no result: PABP FP inh, eIF4H FP inh, PHOSPHO1 block) | APOBEC3A confirm inactive
C=CC1=C(C(=O)O)N2C(=O)[C@@H](NC(=O)/C(=N\O)c3csc(N)n3)[C@H]2SC1 (stereo in doubt)	A3A deaminase 89 (no result: PABP FP inh, eIF4H FP inh, PHOSPHO1 block) | APOBEC3A confirm 88
CCCOc1cccc(C2C(C(=O)c3cc4ccccc4o3)=C(O)C(=O)N2c2cc(C)on2)c1 (stereo not given)	A3A deaminase 57 | APOBEC3A confirm inactive | UDG ctr A3A inactive
CCOc1ccc(N(CC(=O)Nc2ccc(C)c(C)c2)S(=O)(=O)c2c(C)[nH]c(=O)[nH]c2=O)cc1	none
CC1(C)OC(=O)C(=Cc2ccc[nH]2)C(=O)O1	none
CC(C)CN(C(=O)CC(C)c1ccccc1)c1c(N)n(Cc2ccccc2)c(=O)[nH]c1=O (stereo not given)	A3A deaminase 70 (no result: PABP FP inh, eIF4H FP inh, PHOSPHO1 block) | APOBEC3A confirm inactive
NC(=O)C[n+]1cccc2ccccc21	A3A deaminase 43, PABP FP inh inconclusive, eIF4H FP inh inconclusive, PHOSPHO1 block 94 | APOBEC3A confirm 59 | UDG ctr A3A inactive
O=C(O)CC1Sc2ccccc2NC1=O (stereo not given)	none
